# Source: PubChem
# In the library only some 4.1% were active in any assay of this set; here they are far more common.
# DAX1 inh-1: inhibitors of DAX1 repression of SF-1 activated StAR promoter; HEK293T StAR-luciferase reporter, SF-1/DAX-1 repression relief; inhibition, % at 6.8 µM; 370,000 tested, 1.1% active;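 active = inhibition above the mean over all tested compounds plus 3 SD, cut at about 3.6% in these data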;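 note: higher inhibition means more luminescence from relief of DAX-1 repression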
# DAX1 inh-2: inhibitors of human orphan nuclear receptor DAX1 (NR0B1). P51843. HEK293 Gal4-DAX1 luciferase reporter, luminescence. inhibition, % at 6.75 µM. 340,000 tested, 0.99% active. AID 504766;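 active = inhibition above the mean over all tested compounds plus 3 SD, cut at about 4.2% in these data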;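 note: inhibition shows as a rise in luminescence from relieved DAX1 repression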
# Target sequence (P51843 207-470 limits assumed): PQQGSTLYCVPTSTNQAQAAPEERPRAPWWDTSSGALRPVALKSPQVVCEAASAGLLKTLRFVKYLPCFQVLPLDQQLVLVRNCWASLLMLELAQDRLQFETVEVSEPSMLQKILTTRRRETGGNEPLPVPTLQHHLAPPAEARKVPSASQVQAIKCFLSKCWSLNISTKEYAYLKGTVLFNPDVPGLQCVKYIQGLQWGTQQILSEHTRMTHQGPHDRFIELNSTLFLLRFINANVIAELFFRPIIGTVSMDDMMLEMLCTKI
# hcDAF-12 act: H. contortus DAF-12 activation, primary screen. HEK293 hcDAF-12 lit1-tk-luc reporter, luminescence; 0% DMSO, 100% Δ7-dafachronic acid. activation, % at 6.8 µM. 370,000 tested, 1.4% active. AID 652067;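 active = activation above the mean of all tested compounds plus 3 SD, cut at about 5.5% in these data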
# ssDAF-12 act: activators of S. stercoralis DAF-12 nuclear receptor; HEK293 ssDAF-12/GRIP1 lit1-tk-luc reporter, luminescence; % of 3 µM dafachronic acid response; 370,000 tested, 1% active; activation, % at 6.8 µM;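 active = activation above the mean over all tested compounds plus 3 SD, cut at about 0.9% in these data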
# hgDAF-12 ag: activates the H. glycines DAF-12 receptor ligand-binding domain | HEK293 GAL4-hgDAF12 UAS-luciferase reporter, agonist luminescence; normalized to butyrate control | activation, % at 6.8 µM | 370,000 tested, 1.8% active;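 active = activation above a cutoff set at the mean of all screened compounds plus 3 SD, cut at about 10% in these data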
# Hits are given with their value; 0 = inactive; - = no result given.
SMILES,DAX1 inh-1,DAX1 inh-2,hcDAF-12 act,ssDAF-12 act,hgDAF-12 ag
Cc1cc(NC(=O)Nc2ccc(Cl)c(Cl)c2)n(-c2ccccc2)n1,0,4.8,0,0,0
CC(=O)N1CCN(c2cc(-c3ccco3)nc3cc(-c4ccccc4)nn23)CC1,-,-,0,0,0
Cc1ccc(NC(=O)c2cc(N(C)C)ccc2[P+](=O)O)cc1,3.7,0,5.7,0,11
O=C(/C=C/NNC(=O)c1ccccc1)c1ccc([N+](=O)[O-])cc1,0,4.4,0,0,0
O=C(CCc1nc2ccccc2s1)Nc1ccccc1,0,0,0,0,0
Cc1ccc(C(=O)Nc2nccc(C)n2)cc1,0,4.8,0,0,0
Cc1ccc(NC(=S)N(CCN(C)C)Cc2cc3cccc(C)c3[nH]c2=O)cc1,0,0,0,1.7,0
Cc1nn(-c2ccccc2)c(Cl)c1/C=N/NC(=O)c1ccco1,0,0,0,0,11.7
Cc1ccccc1C(=O)NC1CCN(CC(=O)NCc2cccs2)CC1,0,5.2,0,0,0
S=C(Nc1ccccc1Br)OCCN1CCCC12CCC(c1ccccc1)CC2 (centres undefined),-,-,0,0,0
CN(C)/C=N/c1nc(-c2ccc3c(c2)OCO3)cs1,0,0,0,0,11
Cc1ccc2c(c1)NC(=O)C(CC(=O)NCCN(CC(C)C)CC(C)C)O2 (centres undefined),0,5.7,0,0,0
COc1ccc(Nc2nc(-c3ccccc3)c3ccccc3n2)cc1,0,0,0,0,0
S=C1NC[C@H](Cc2ccccc2)N1CC1CCN(CCCC2CCCCC2)CC1,0,-,0,0,0
Cc1nn(-c2ccccc2)c2sc(C(=O)NCc3ccc4c(c3)OCO4)cc12,0,-,0,0,0
Cc1cc(NC(=O)Nc2cccc(F)c2)n(-c2ccccc2)n1,0,-,0,0,0
Cc1ccc(NC(=O)C(=O)NCC2CCCO2)cc1C (centres undefined),0,5.8,0,0,0
Cc1c(CN2CCN(c3ncc(Cc4ccccc4)cn3)CC2)c(=O)n(-c2ccccc2)n1C,0,-,0,0,0
Cn1c(=N)n(CC(=O)c2ccc(F)cc2)c2ccccc21,0,0,13,1.2,11
CCCCN(C)C(=O)c1ccc2c(c1)N(CC)C(=O)c1ccccc1S2=O (centres undefined),0,4.7,0,0,0
CCN(CC)C(=O)c1ccc(C(CCOC(=O)Oc2ccccc2)c2ccc(OC)cc2)cc1 (centres undefined),0,-,0,0,0
C[C@H](Cc1ccccc1)Nc1ncnc2c1ncn2[C@@H]1O[C@H](CO)[C@@H](O)[C@H]1O,3.8,0,0,0,0
Cc1ccc2cc(N)ccc2n1,0,0,0,0,0
CCCN(CC(=O)Nc1ccccc1C)C(=O)c1ccc(Cl)c(S(=O)(=O)N2CCCC2)c1,0,5.3,0,0,0
COC(=O)C1C(=O)c2c([nH]c(C(=O)OCC3CCCO3)c2C)CC1C (centres undefined),0,5.8,0,0,0
SMILES,DAX1 inh-1,DAX1 inh-2,hcDAF-12 act,ssDAF-12 act,hgDAF-12 ag
CCN(CC)CCNC(=O)c1cc2c(-c3ccc(Cl)cc3)nn(C)c2s1,0,0,9.7,0,0
COc1ccc(C2=NOC(C(=O)O)C2)cc1 (centres undefined),0,0,0,1.8,0
COC(=O)[C@]12C[C@H](CC(=O)N3CCC(c4ccccc4)CC3)C(=O)N(Cc3ccccc3)C1=C[C@H](C(C)(C)C)O[C@@H]2C,0,-,0,0,0
CCOC(=O)c1c(C)[nH]c(C(=O)OCc2ccccc2F)c1C,0,5.5,6.3,0,13
Cc1ccc(Cc2c(-c3cccc(Cl)c3)nc3ccc(C)cn23)cc1,0,-,0,0,0
CCCC[C@H]1C2CC(OC(=O)Nc3ccccc3Cl)C(C2)[C@H]2CCCCN21 (some centres undefined),0,-,0,0,0
CC(=O)CC[C@H]1CC[C@]2(CCCN(S(C)(=O)=O)C2)O1,0,-,0,0,0
NC(=O)N/N=C/c1sc(=O)n(-c2ccccc2)c1Cl,0,0,0,0,0
CC(C)c1ccc(N(C(=O)c2csnn2)C(C(=O)NC(C)(C)C)c2ccncc2)cc1 (centres undefined),0,0,6.3,0,16.7
CSc1ccccc1C(=O)N1CCc2ccc(NC(=O)c3ccccn3)cc2C1,0,0,0,0,10.7
O=C(c1cc(-c2ccccc2)on1)N1CCN(c2ccccc2)CC1,0,0,0,0,0
CCN(CC)c1ccc(C=C2C(=O)OC(c3ccccc3)OC2=O)cc1 (centres undefined),0,0,0,0,0
COc1ccc(OCc2cc(C(=O)N3CCN(CC4CC4)CC3)no2)c(Cl)c1,3.6,0,0,0,0
